From PubChem
FBA Mtb inh: Mtb FBA enzyme inhibitors, primary screen, biochemical, fluorescence, strain H37Rv; purified M. tuberculosis FBA, fluorescence read-out; inhibition, % at 1 µM; actives 2.3% (n = 360,000); in the data active means inhibition above about 27%;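 further: 0% = vehicle and 100% = reference inhibitor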
Target sequence (P9WQA3 whole entry, looked up): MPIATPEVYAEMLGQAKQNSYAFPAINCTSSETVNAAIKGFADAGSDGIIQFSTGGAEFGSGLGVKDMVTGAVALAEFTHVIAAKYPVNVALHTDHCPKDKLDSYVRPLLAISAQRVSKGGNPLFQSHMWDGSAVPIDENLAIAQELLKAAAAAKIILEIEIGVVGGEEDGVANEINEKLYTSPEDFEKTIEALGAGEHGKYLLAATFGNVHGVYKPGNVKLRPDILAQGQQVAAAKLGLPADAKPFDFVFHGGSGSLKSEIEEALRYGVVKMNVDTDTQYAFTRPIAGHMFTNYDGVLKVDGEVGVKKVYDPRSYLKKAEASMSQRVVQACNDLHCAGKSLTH
GDH-TPI inh: GDH-TPI coupling enzyme inhibitors, primary screen, artefact control for M. tuberculosis FBA inhibitor project, biochemical, absorbance, full deck | GDH-TPI coupled enzyme counterscreen, NADH absorbance | actives 1.2% (n = 360,000) | inhibition, % at 4.8 µM; in the data active means inhibition above about 30%;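 further: 0% = DMSO wells and 100% = wells lacking the enzyme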
BioA inh: M. tuberculosis BioA enzyme inhibitors, primary screen, biochemical, plate reader, single point, HTS. 7,8-diaminopelargonic acid synthase BioA (Mycobacterium tuberculosis). purified M. tuberculosis BioA enzyme. actives 0.096% (n = 360,000). inhibition, % at 9.99 µM. AID 602481, 2012; in the data active means inhibition above about 40%
SARS 3CLpro inh: SARS-CoV 3CLpro protease inhibitors, primary screen, biochemical, quenched FRET. inhibition, % at 6 µM. recombinant SARS-CoV 3CLpro, quenched FRET peptide cleavage. AID 1706, 2009. actives 0.14% (n = 290,000); in the data active means inhibition above about 12%
FadD28 binding: inhibitors of FadD28 bisubstrate probe binding, primary screen, biochemical, fluorescence polarization, single point; Mycobacterium tuberculosis FadD28 fatty-acid-AMP ligase; inhibition, % at 12.5 µM; actives 0.22% (n = 360,000); AID 588549, 2011; in the data active means inhibition above about 8.5%, passing the limit was not always enough
* = called active by the depositor. Sampled rows, rich in hits. Any-hit rate of the full collection: about 3.1%.

For Cc1ccsc1CNS(=O)(=O)c1ccc(F)cc1 the results were FBA Mtb inh 2, GDH-TPI inh -8, BioA inh -1, SARS 3CLpro inh 7 and FadD28 binding -2.
Screening CC=Cc1ccc2n(c1=O)C[C@H]1[C@H](CO)[C@@H](C(=O)Nc3ccccc3)N(CC3CCCC3)[C@@H]21 (mixture of isomers) returned BioA inh 0.
Cc1ccc(-c2nc3n(n2)Cc2ccccc2-3)cc1 was read as FBA Mtb inh -1, GDH-TPI inh 3, BioA inh 0, SARS 3CLpro inh -1 and FadD28 binding -4.
For O=C(N[C@H]1CC[C@@H](CCNS(=O)(=O)c2cccc(Cl)c2)O[C@H]1CO)c1ccncc1 the results were BioA inh -2.
`CCC(C)Sc1cccc(-c2nc3ccc(Cl)cn3c2NCc2ccccc2)c1` (configuration not stated) gave FBA Mtb inh 23, GDH-TPI inh 18, BioA inh -1 and FadD28 binding -3.
For Cc1cccn2c(=O)c(C=C(C#N)C#N)c(N3CCN(c4ccccc4)CC3)nc12 the results were FBA Mtb inh 9, GDH-TPI inh 9, SARS 3CLpro inh 0 and FadD28 binding -1.
CN1C(=O)c2cc(NC(=O)C3CCOCC3)ccc2OC[C@H]2O[C@@H](CC(=O)NCC3CC3)CC[C@@H]21 was read as BioA inh -3.
`Cc1sc2ncnc(N/N=C/c3ccc(O)cc3)c2c1C` gave FBA Mtb inh 1, GDH-TPI inh 48*, BioA inh 2, SARS 3CLpro inh 3 and FadD28 binding -2.
Screening COc1cccc(NC(=O)N(C)C[C@@H]2Oc3cc(/C=C/c4ccccc4)ccc3S(=O)(=O)N([C@@H](C)CO)C[C@H]2C)c1 returned BioA inh -2.
`Cc1cc(C(=O)N/N=C/c2ccc(OCc3ccccc3)cc2)c(C)o1` gave FBA Mtb inh 0, GDH-TPI inh 15, SARS 3CLpro inh -4 and FadD28 binding -3.
Screening CC1CN(Cc2cc(=O)oc3cc(O)c(Cl)cc23)CC(C)O1 (configuration not stated) returned FBA Mtb inh active, GDH-TPI inh 1, BioA inh -1, SARS 3CLpro inh 1 and FadD28 binding -2.
CS(=O)(=O)Nc1ccc(C2=NN(C(=O)c3ccco3)C(c3cccc(F)c3)C2)cc1 (configuration not stated) was read as FBA Mtb inh 3, GDH-TPI inh 31*, BioA inh 30, SARS 3CLpro inh -1 and FadD28 binding -3.
Screening CCc1ccc(N=C2NC(=O)/C(=C/c3cc(Br)c(OCC(=O)O)c(OC)c3)S2)cc1 returned FBA Mtb inh 2, GDH-TPI inh 34*, BioA inh 1, SARS 3CLpro inh -3 and FadD28 binding -10.
`COCCn1c(-c2ccc(SC)cc2)nc2c1c(=O)[nH]c(=O)n2CC(C)C` gave FBA Mtb inh active, GDH-TPI inh 21, BioA inh 1, SARS 3CLpro inh -2 and FadD28 binding -1.
For O=C(NN1C(=O)/C(=C/C=C/c2ccco2)SC1=S)c1ccncc1 the results were FBA Mtb inh -14, GDH-TPI inh 9, BioA inh 0, SARS 3CLpro inh -1 and FadD28 binding 30*.
Screening CCOC(=O)c1ccc(Oc2c(C)oc3c(CN4CCN(C)CC4)c(O)ccc3c2=O)cc1 returned FBA Mtb inh 157*, GDH-TPI inh 22, BioA inh -1, SARS 3CLpro inh -5 and FadD28 binding -2.
`O=C(CN1CCCCC1)N/N=C/c1cccc(Cl)c1` gave FBA Mtb inh 0, GDH-TPI inh 3, BioA inh -1, SARS 3CLpro inh -2 and FadD28 binding -1.
Screening C[C@H](CO)N1C[C@H](C)[C@@H](CN(C)Cc2ccncc2)Oc2ccc(NC(=O)CCC(F)(F)F)cc2C1=O returned BioA inh -2.
Screening CSc1c(C#N)c(N)nc2sc(C(=O)c3ccccc3)c(N)c12 returned FBA Mtb inh -2, GDH-TPI inh 46*, BioA inh -2, SARS 3CLpro inh -2 and FadD28 binding -2.
`O=C(C[C@@H]1C[C@@H]2c3cc(NC(=O)NC4CCCC4)ccc3O[C@@H]2[C@H](CO)O1)NCc1ccc(-c2ccccc2)cc1` gave BioA inh -2.
